Source: PubChem BioAssay (NCI)
The panel holds about 79,000 compounds, 15% with a hit somewhere; the sample as a whole holds those more often. Unmarked numbers belong to inactive results. Activity calls are given as the source filed them. Cut-off read from the data, not from the text of the source: active = growth inhibition above about 70%; inactive = the rest.

Tests used:
[1] = NCI Yeast Anticancer Drug Screen. Data for the rad50 strain (AID 155);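 note: 0% = growth of vehicle-only cultures of the same strain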; settings: S. cerevisiae rad50 strain growth inhibition, active compounds read high
Procedure, shortened: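 Inhibition values express reduced yeast growth in compound-treated cultures relative to vehicle-treated controls.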

[2] = NCI Yeast Anticancer Drug Screen. Data for the mec2-1 strain (AID 157); settings: S. cerevisiae mec2-1 strain, active compounds read high
Procedure, shortened: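 Vehicle-treated cultures served as reference for growth inhibition of compound-exposed mec2-1 yeast.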

[3] = NCI Yeast Anticancer Drug Screen. Data for the sgs1 mgt1 strain (AID 161);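 note: 0% = growth of cultures given vehicle only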; settings: S. cerevisiae sgs1 mgt1 strain, active compounds read high
Procedure, shortened: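 Genetically altered yeast, compound exposure, growth inhibition relative to vehicle.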

[4] = NCI Yeast Anticancer Drug Screen. Data for the cln2 rad14 strain (AID 165);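 note: 0% = growth equal to vehicle treated cultures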; settings: S. cerevisiae cln2 rad14 strain, active compounds read high
Procedure, shortened: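 Each compound was tested on cln2 rad14 yeast. Inhibition of growth was calculated against vehicle-exposed controls.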

[5] = NCI Yeast Anticancer Drug Screen. Data for the bub3 strain (AID 167); settings: S. cerevisiae bub3 mutant strain, active compounds read high
Procedure, shortened: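 Steps: expose the mutant yeast strain to compound; grow alongside vehicle-treated cultures; measure growth; express inhibition against the vehicle cultures.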

[6] = NCI Yeast Anticancer Drug Screen. Data for the mlh1 rad18 strain (AID 175); settings: S. cerevisiae mlh1 rad18 strain growth inhibition, active compounds read high
Procedure, shortened: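 Vehicle-treated cultures served as the reference for growth inhibition in a yeast strain carrying DNA damage repair alterations exposed to each compound.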

[7] = at 5.0 µM (retest, dose inferred, filed as 0.5)
[8] = at 50.0 µM (retest, dose inferred, filed as 5.0)

Compound | growth inhibition [1, 7] | growth inhibition [1, 8] | growth inhibition ([1]; at 50.0 µM) | growth inhibition [2, 7] | growth inhibition [2, 8] | growth inhibition ([2]; at 50.0 µM) | growth inhibition [3, 7] | growth inhibition [3, 8] | growth inhibition ([3]; at 50.0 µM) | growth inhibition [4, 7] | growth inhibition [4, 8] | growth inhibition ([4]; at 50.0 µM) | growth inhibition [5, 7] | growth inhibition [5, 8] | growth inhibition ([5]; at 50.0 µM) | growth inhibition [6, 7] | growth inhibition [6, 8] | growth inhibition ([6]; at 50.0 µM)
CCOC(=O)C1=C(C)NC(C)=C(C(=O)OCC)C1c1ccnc2ccccc12 | 10% | 94% (active) | 63.8% | 7% | 97% (active) | 54.4% | -26% | 96% (active) | 55% | -8% | 93% (active) | 63.8% | 10% | 93% (active) | 98% (active) | 10% | 96% (active) | 55.9%
Cc1cccc(/C=N\OCCc2ccccc2)n1 | 0% | 85% (active) | -3.05% | -6% | 53% | 80.2% (active) | 1% | 84% (active) | 16.6% | -14% | 21% | -14.1% | 2% | 94% (active) | 47.7% | -2% | 88% (active) | 32.8%
CC(=O)OCC1CC2OC2CC1C (stereo not given) | 1% | 2% | 70.1% (active) | 6% | -5% | 50.1% | 15% | 7% | 70.4% (active) | 34% | 9% | 68.1% | 27% | 19% | 75% (active) | -12% | -26% | 63%
Nc1ncnc2nn(C3OC(CO)C(O)C3O)nc12 (stereo not given) | 15% | 20% | 29.1% | 2% | 6% | -26.2% | -7% | 6% | -22.1% | -29% | -18% | 33.1% | 0% | 1% | -70.4% | 4% | 0% | -4.75%
Fc1ccc(CSC(=S)Nc2ccc(Br)cc2)cc1 | 9% | 99% (active) | 91.2% (active) | 8% | 99% (active) | 90% (active) | 11% | 99% (active) | 94.8% (active) | -9% | 99% (active) | 56.2% | -6% | 99% (active) | 71.1% (active) | 21% | 99% (active) | 95.5% (active)
CCC[CH2][Sn]1([CH2]CCC)[O]CC([CH2][Sn]([c]2ccccc2)([c]2ccccc2)[c]2ccccc2)[O]1 (stereo not given) | 100% (active) | 100% (active) | 90.3% (active) | 97% (active) | 97% (active) | 91.7% (active) | 99% (active) | 99% (active) | 90.8% (active) | 99% (active) | 99% (active) | 91.7% (active) | 97% (active) | 97% (active) | 91.3% (active) | 98% (active) | 98% (active) | 89% (active)
OC(c1cc(-c2ccccc2)nc2c(Cl)cc(Cl)cc12)C1CCCCN1 (stereo not given) | 14% | 97% (active) | 99.5% (active) | 18% | 92% (active) | 99.6% (active) | 18% | 98% (active) | 99.1% (active) | 3% | 98% (active) | 98.3% (active) | 2% | 99% (active) | 97.5% (active) | 11% | 96% (active) | 98.8% (active)
Cc1cc(Br)c(P(=O)(O)O)cc1[N+](=O)[O-] | -3% | -10% | 74.1% (active) | -7% | -3% | 42.7% | -3% | -14% | 72% (active) | 0% | -5% | -2.55% | 3% | 6% | 4.4% | 3% | -4% | 64%
C=C1CC(c2ccc(OCCCN3C(=O)c4ccccc4C3=O)cc2)OC1=O (stereo not given) | 33% | 71% (active) | 10.1% | 30% | 82% (active) | -3.6% | 28% | 67% | 15% | 23% | 63% | 29.1% | 33% | 80% (active) | 8.8% | 34% | 86% (active) | -6%
S=c1n(-c2ccc(Cl)cc2)c2nc3ccccc3nc(/c2=N\Nc2cc(Cl)ccc2Cl)n1-c1ccc(Br)cc1 | 2% | 16% | 50.3% | -9% | -12% | 84.5% (active) | 0% | 9% | 78% (active) | -6% | -24% | 76% (active) | -6% | 15% | 85.1% (active) | 1% | 4% | 68%
